SMILES strings stand for the structures. “And” between values parts separate entries of the source, which are not always exact repeats. Identical values can stand only once. Counter-ions that a name gives are not always drawn. Unmarked numbers belong to inactive results.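 The calls were made as follows: active = log2 fold change beyond 2 SD from the library mean after excluding viability outliers; inactive = within 2 SD.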

For the assay, the target named is PARP1 L713F-nLuc biosensor (HCT116) (UniProt P09874). The experiment in a line: PARP1 L713F-nLuc/akaLuc ratio relative to DMSO control (biosensor stabilization) (fold change); higher = more PARP1 biosensor stabilization (target engagement / stabilizer), active = hit call of the paper. Conditions: stock concentration (mM; final µM = stock mM x 1): 10; 24 h.
PARP1 L713F-nLuc biosensor (HCT116), sequence (P09874 whole entry L713F, looked up): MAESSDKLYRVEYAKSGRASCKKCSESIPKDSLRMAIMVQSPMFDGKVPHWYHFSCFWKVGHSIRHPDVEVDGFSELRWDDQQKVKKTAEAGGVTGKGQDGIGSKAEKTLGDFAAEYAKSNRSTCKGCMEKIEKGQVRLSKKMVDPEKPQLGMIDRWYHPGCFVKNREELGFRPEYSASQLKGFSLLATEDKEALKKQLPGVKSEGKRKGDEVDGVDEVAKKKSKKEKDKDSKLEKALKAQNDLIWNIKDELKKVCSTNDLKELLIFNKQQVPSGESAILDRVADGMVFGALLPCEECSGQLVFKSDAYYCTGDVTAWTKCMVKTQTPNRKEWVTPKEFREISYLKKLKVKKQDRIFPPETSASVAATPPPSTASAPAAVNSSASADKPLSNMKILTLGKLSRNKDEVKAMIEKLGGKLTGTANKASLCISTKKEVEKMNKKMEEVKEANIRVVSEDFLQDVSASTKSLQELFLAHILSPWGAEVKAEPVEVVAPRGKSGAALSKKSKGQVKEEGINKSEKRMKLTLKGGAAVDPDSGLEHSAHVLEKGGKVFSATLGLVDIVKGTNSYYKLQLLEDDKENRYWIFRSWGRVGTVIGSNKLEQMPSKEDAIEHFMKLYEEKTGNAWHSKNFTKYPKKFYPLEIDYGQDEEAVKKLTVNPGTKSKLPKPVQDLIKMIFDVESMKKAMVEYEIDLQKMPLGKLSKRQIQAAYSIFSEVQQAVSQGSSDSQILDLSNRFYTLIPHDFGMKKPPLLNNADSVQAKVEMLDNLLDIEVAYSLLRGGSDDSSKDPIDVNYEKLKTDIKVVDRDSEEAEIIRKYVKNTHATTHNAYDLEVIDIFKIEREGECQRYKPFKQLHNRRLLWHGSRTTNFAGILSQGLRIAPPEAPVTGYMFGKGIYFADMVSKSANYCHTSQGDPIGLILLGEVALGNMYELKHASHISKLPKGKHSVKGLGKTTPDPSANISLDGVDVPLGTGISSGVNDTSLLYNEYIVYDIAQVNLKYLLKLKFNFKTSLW
Turning to `COc1ccc(CN2CCC(c3ccc4nc(C(=O)N5CCN(Cc6ccc(C(F)(F)F)cc6)CC5)[nH]c4c3)CC2)cn1`, the “PARP1 L713F-nLuc/akaLuc ratio” value is 0.348.

As to `CCC(CC)(NC(=O)C(C)C)C(=O)N[C@@H](CCCN=C(N)N)C(=O)NC1(C(=O)NC(c2ccc(F)cc2)c2ccc(F)cc2)CCCC1`, the “PARP1 L713F-nLuc/akaLuc ratio” value is 0.991.

For `NS(=O)(=O)NCCNc1nonc1/C(=N/O)Nc1ccc(F)c(Br)c1`, the “PARP1 L713F-nLuc/akaLuc ratio” value was 0.587.

Turning to `CC(=O)Nc1ccc(NC(=S)NC(=O)c2ccc(C(C)(C)C)cc2)cc1` [Tenovin-1], the “PARP1 L713F-nLuc/akaLuc ratio” value was 0.509.

`CNC(=O)c1ccc(N2C(=S)N(c3ccc(C#N)c(C(F)(F)F)c3)C(=O)C2(C)C)cc1F` [Enzalutamide (MDV3100)]: the “PARP1 L713F-nLuc/akaLuc ratio” value is 0.993.

Take `CS(=O)(=O)c1ccc(-c2cnc(N)c(C(=O)Nc3ccccc3)n2)cc1`: the “PARP1 L713F-nLuc/akaLuc ratio” value is 1.46.

In the case of `CNCCN1CCC(OCc2ccccc2)CC1`, the “PARP1 L713F-nLuc/akaLuc ratio” value was 0.908.

On to `CN1CCC(COc2cnc(-c3cccc(Cn4nc(-c5cccc(C#N)c5)ccc4=O)c3)nc2)CC1`, for which the “PARP1 L713F-nLuc/akaLuc ratio” value is 0.968.

With `O=C(Nc1cccc(Cl)c1)Nc1ncc(CCNc2ncnc3ccsc23)s1` [SNS-314 (mesylate)], the “PARP1 L713F-nLuc/akaLuc ratio” value is 1.11.

Consider `COc1cc2c(NC3CCN(C)CC3)nc(N3CCCN(C)CC3)nc2cc1OCCCN(C)C`, for which the “PARP1 L713F-nLuc/akaLuc ratio” value is 0.782.

With `CCCCNC(=N)NC(=N)N` [Buformin (hydrochloride)], the “PARP1 L713F-nLuc/akaLuc ratio” value is 0.782.

For `COc1cc2onc(C)c2cc1NS(=O)(=O)c1cc(Br)ccc1OC`, the “PARP1 L713F-nLuc/akaLuc ratio” value is 0.95.

In the case of `CN(C)CCCNC(=O)c1ccc(-c2cc(O)c3ncccc3c2)cc1`, the “PARP1 L713F-nLuc/akaLuc ratio” value was 0.5.

Consider `Cc1ccc(Oc2nc3cc(-c4ccc5c(ccn5C)c4)c(Cl)cc3[nH]2)cc1C(=O)O`, for which the “PARP1 L713F-nLuc/akaLuc ratio” value is 0.541.

Regarding `Cc1c(C(=O)Nc2ccc(N3C[C@@H](C)O[C@@H](C)C3)nc2)cccc1-c1ccc(OC(F)(F)F)cc1` [Sonidegib (Erismodegib, NVP-LDE225)], the “PARP1 L713F-nLuc/akaLuc ratio” value was 0.652.

`C[C@H](NC(=O)/C(C#N)=C/c1cccc(Br)n1)c1ccccc1`: the “PARP1 L713F-nLuc/akaLuc ratio” value is 0.804.

With `C[C@@H]1CC[C@@]2(OC1)O[C@H]1C[C@H]3[C@@H]4CC=C5C[C@@H](O[C@@H]6O[C@H](CO)[C@@H](O[C@@H]7O[C@@H](C)[C@H](O[C@@H]8O[C@@H](C)[C@H](O)[C@@H](O)[C@H]8O)[C@@H](O)[C@H]7O)[C@H](O)[C@H]6O[C@@H]6O[C@@H](C)[C@H](O)[C@@H](O)[C@H]6O)CC[C@]5(C)[C@H]4CC[C@]3(C)[C@@]1(O)[C@@H]2C` [Paris saponin VII], the “PARP1 L713F-nLuc/akaLuc ratio” value was 1.01.

Take `CC(C)(Oc1ccc(Cl)cc1)C(=O)Nc1ccc(OCc2ccc(C#N)cc2)cc1` [AMPK activator 4]: the “PARP1 L713F-nLuc/akaLuc ratio” value was 1.2.

Turning to `CCN(c1cc(C#CCN2CCOCC2)cc(C(=O)NCc2c(C)cc(C)[nH]c2=O)c1C)[C@H]1CC[C@H](N(C)CCOC)CC1`, the “PARP1 L713F-nLuc/akaLuc ratio” value is 1.57 and 1.94.

Consider `CC(CCc1ccccn1)(CCc1ccccn1)C(=O)c1ccccc1`, for which the “PARP1 L713F-nLuc/akaLuc ratio” value is 1.27.

For `O=C(O)c1ccccc1Nc1cccc(C(F)(F)F)c1` [Flufenamic acid], the “PARP1 L713F-nLuc/akaLuc ratio” value is 1.23.

In the case of `Cc1cc(C)nc(SCC(=O)Nc2ncc(Cc3cccc4ccccc34)s2)n1`, the “PARP1 L713F-nLuc/akaLuc ratio” value was 0.926.

For `O=C(Nc1ccc2c(O)cc(S(=O)(=O)O)cc2c1)Nc1ccc2c(O)cc(S(=O)(=O)O)cc2c1` [AMI-1 (free acid)], the “PARP1 L713F-nLuc/akaLuc ratio” value is 1.04.

As for `CO[C@@H](C(=O)N1Cc2[nH]nc(NC(=O)c3ccc(N4CCN(C)CC4)cc3)c2C1)c1ccccc1` [Danusertib], the “PARP1 L713F-nLuc/akaLuc ratio” value was 0.752.

Turning to `COCC(=O)Nc1cc(Sc2ccccc2)ccc1N=C(NC(=O)OC)NC(=O)OC` [Febantel], the “PARP1 L713F-nLuc/akaLuc ratio” value was 1.6.

As to `Cc1cc(Cl)ccc1OCCCC(=O)NO` [Droxinostat], the “PARP1 L713F-nLuc/akaLuc ratio” value is 2.78 (active).

`C=CC(=O)N1C[C@H](Nc2ncnc3[nH]ccc23)CC[C@@H]1C` [Ritlecitinib]: the “PARP1 L713F-nLuc/akaLuc ratio” value was 1.01.

Take `Cc1c(CN2CCC(Nc3ncnc4sc(CC(F)(F)F)cc34)CC2)ccc2c1cc(C#N)n2Cc1cn[nH]c1`: the “PARP1 L713F-nLuc/akaLuc ratio” value is 0.806.

Regarding `O=c1[nH]c(Oc2cnn(Cc3ccccc3)c2)nc2cnccc12`, the “PARP1 L713F-nLuc/akaLuc ratio” value was 0.946.

For `COc1ccc2c(c1O)OC(C)(C)c1c-2ccc2c1C(=O)N(c1ccc(C(=O)c3ccccc3)cc1)C2=O` [Ampkinone], the “PARP1 L713F-nLuc/akaLuc ratio” value is 1.18.
